# From PubChem
# HSP90 refold inh – HSP90 inhibitors, primary screen, cell lysate, luminescence; Heat shock protein HSP 90 (rabbit reticulocyte lysate; luciferase refolding); Rabbit reticulocyte lysate, luciferase refolding luminescence, 3 h; inhibition, % at 5.6 µM; 290,000 compounds, 0.91% hits; AID 1789, 2009;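 active means inhibition above the screen-wide mean plus 3 SD, computed separately per campaign, cut at about 16% in these data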;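 further: 0% = DMSO wells and 100% = 60 µM geldanamycin wells; inhibitors lower the luminescence because luciferase stays unfolded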
# SENP6 block – SENP6 protease inhibitors, primary screen, biochemical, luminescence, uHTS. Recombinant SENP6 catalytic domain, aminoluciferin luminescence. inhibition, % at 10 µM. Sentrin-specific protease 6 (Homo sapiens), Q9GZR1. AID 2599, 2010. 330,000 compounds, 1.8% hits;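 active means inhibition above about 50% at the single tested dose, limit read from the data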;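 further: plate controls were DMSO wells with enzyme for no effect and DMSO wells lacking enzyme for full effect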
# Target sequence (Q9GZR1 628-1112 limits assumed): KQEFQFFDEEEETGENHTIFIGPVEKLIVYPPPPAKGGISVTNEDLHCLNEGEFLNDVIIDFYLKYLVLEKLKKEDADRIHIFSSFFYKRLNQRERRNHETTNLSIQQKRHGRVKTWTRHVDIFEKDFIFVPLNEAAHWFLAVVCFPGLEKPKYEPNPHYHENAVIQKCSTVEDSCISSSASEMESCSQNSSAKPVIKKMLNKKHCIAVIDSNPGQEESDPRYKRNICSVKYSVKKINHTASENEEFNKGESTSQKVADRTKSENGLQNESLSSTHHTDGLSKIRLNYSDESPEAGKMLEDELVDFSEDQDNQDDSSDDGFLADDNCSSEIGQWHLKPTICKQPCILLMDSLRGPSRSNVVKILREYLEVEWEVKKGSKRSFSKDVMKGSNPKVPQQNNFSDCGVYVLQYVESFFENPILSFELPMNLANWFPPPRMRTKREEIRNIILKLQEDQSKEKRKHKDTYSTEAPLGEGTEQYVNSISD
# SENP8 block-1 – SENP8 protease inhibitors, primary screen, biochemical, luminescence; 330,000 compounds, 1.2% hits; purified SENP8, Z-RLRGG-aminoluciferin cleavage; Sentrin-specific protease 8 (Homo sapiens), Q96LD8; inhibition, % at 10 µM; in the data active means inhibition above about 50%
# SENP7 block – SENP7 protease inhibitors, primary screen, biochemical, luminescence, uHTS; AID 434973, 2010; recombinant SENP7, Z-RLRGG-aminoluciferin luminescence, 40 min; 330,000 compounds, 1.5% hits; inhibition, % at 5 µM;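 active means inhibition above about 50% at the single test dose, limit read from the data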;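 further: plate controls were DMSO with enzyme for no effect and no enzyme buffer wells for full effect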
# SENP8 block-2 – human SENP8 protease inhibitors, primary screen, biochemical, fluorescence, Nedd8 protein substrate, uHTS. recombinant SENP8. 360,000 compounds, 0.64% hits. Sentrin-specific protease 8 (Homo sapiens), Q96LD8. inhibition, % at 20 µM; in the data active means inhibition mostly above about 40%, no sharp cut-off; inactive means mostly below about 27%
# SENP8 conf – SENP8 protease inhibitors, retest, confirmation, biochemical, luminescence, single concentration | AID 488912, 2010 | Recombinant SENP8, Z-RLRGG-aminoluciferin luminescence, 60 min | shares compounds with SENP7 block | 6,200 compounds, 40% hits | inhibition, % at 12.5 µM;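 active means mean inhibition across replicates above about 50%, limit read from the data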
# SENP6 confirm – SENP6 protease inhibitors, confirmation, biochemical, luminescence, single concentration; shares compounds with SENP7 block; recombinant SENP6, Z-RLRGG-aminoluciferin luminescence; 6,200 compounds, 58% hits; inhibition, % at 12.5 µM
# SENP7 confirm – SENP7 protease inhibitors, retest, confirmation, biochemical, luminescence, single concentration; 6,200 compounds, 69% hits; recombinant SENP7, Z-RLRGG-aminoluciferin luminescence, 40 min; shares compounds with SENP7 block; inhibition, % at 12.5 µM; AID 488917, 2010
# Casp3 select – caspase-3 protease inhibitors, confirmation, selectivity assay for SENP inhibitor project, biochemical, single concentration | 6,200 compounds, 60% hits | shares compounds with SENP7 block | purified caspase-3, Z-DEVD-aminoluciferin luminescence, 60 min | inhibition, % at 12.5 µM;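 active means mean inhibition above about 50%, limit read from the data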;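 further: plate controls were enzyme with DMSO for no effect and wells without caspase-3 for full effect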
# Luc interf – luminescence interference (SENP counter-screen). AID 488919. shares compounds with SENP7 block. 6,200 compounds, 39% hits. inhibition, % at 12.5 µM. Pre-incubated SENP8/Z-RLRGG-aminoluciferin, luciferase luminescence interference;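 active means mean inhibition above about 50% when retested at one dose, limit read from the data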;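 further: plate controls were DMSO wells with completed reaction for no effect and substrate without enzyme for full effect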
# * = called active by the depositor; i = inactive; x = no result given. Rows were chosen to be rich in hits. Some 2.7% of all compounds tested hit in one or more screens of this group.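 How the source made its calls, unless noted: active means mean inhibition above about 50% in the one-dose retest (limit read from the data); inactive means the rest.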
SMILES,HSP90 refold inh,SENP6 block,SENP8 block-1,SENP7 block,SENP8 block-2,SENP8 conf,SENP6 confirm,SENP7 confirm,Casp3 select,Luc interf
Cc1ccccc1/C=N/Nc1nc2ccccc2[nH]1,5,-7,-17,-9,-106,x,x,x,x,x
O=C(COC(=O)c1ccccc1Nc1ccc(SC(F)F)cc1)NCc1ccco1,-4,65*,16,40,-137,-25,6,3,5,2
COc1ccc(CCN2C(=O)NC(NC(=O)C(C)(C)C)(C(F)(F)F)C2=O)cc1OC (configuration not stated),2,-10,-2,-1,12,x,x,x,x,x
CC(=O)Nc1ccc(S(=O)(=O)NC2(C(F)(F)F)NC(=O)N(C3CCCC3)C2=O)cc1 (configuration not stated),-5,-2,-1,3,14,x,x,x,x,x
CCOC(=O)c1ccc2nc(NC(=O)c3ccco3)sc2c1,3,93*,85*,90*,i,6,46,78*,51*,12
CC1=NN(C(N)=S)C(=O)C1N=Nc1ccc(Br)cc1 (configuration not stated),7,96*,92*,74*,36,26,40,27,40,23
CN1CCc2cc3c(c4c2[C@H]1[C@H](O)c1ccccc1-4)OCO3,7,59*,16,43,-15,33,78*,64*,70*,9
Cc1nn(-c2ccccc2)c(C)c1/C=N/NC(=O)c1ccc(F)cc1,x,-19,-4,-12,-10,x,x,x,x,x
CCOc1ccc(C(=O)Nc2ccc(C(F)(F)F)n(C)c2=O)cc1,3,-14,-2,5,-70,x,x,x,x,x
COc1cccc(NC(=O)Nc2ccccc2SC)c1,0,33,51*,47,12,78*,72*,91*,71*,72*
CCC(C)(C)c1ccc2c(c1)C(=O)c1ccccc1C2=O,-4,93*,79*,77*,14,10,84*,86*,96*,80*
O=C(Nc1ccccc1F)c1ccc(CSc2ncccn2)cc1,5,87*,83*,88*,6,86*,86*,96*,90*,88*
S=C1Nc2ccccc2CS1,x,x,x,x,19,x,x,x,x,x
C[C@@H]1CN([C@H](C)CO)C(=O)c2cc(Br)cnc2O[C@H]1CN(C)C(=O)Cc1ccncc1,x,x,x,x,-2,x,x,x,x,x
COc1cc(C(=O)Nc2cc(C)ccn2)cc(OC)c1OC,-1,-4,-15,-1,13,x,x,x,x,x
COc1ccc(Cl)cc1N1Cc2ccccc2C1,1,-11,-5,-1,16,x,x,x,x,x
O=C1c2ccccc2C(=O)C1c1ccc(Cl)cc1,1,82*,77*,0,11,89*,92*,99*,89*,88*
CCOC(=O)CNC(=O)/C=C/c1ccc2c(c1)OCO2,-2,-20,-2,-8,-249,x,x,x,x,x
COc1ccc(N2CCN(C(=O)c3ccc(CSc4ccccc4)cc3)CC2)cc1,0,3,-4,4,10,x,x,x,x,x
Cc1cccc(/C(N)=N/OC(=O)c2ccc(F)cc2)c1,-4,98*,96*,99*,11,98*,98*,102*,98*,89*
COC(=O)c1sccc1NC(=O)CSc1ccccc1NC(=O)CNC(C)C,0,4,-8,-4,13,x,x,x,x,x
